In PubChem BioAssay (EPA / NIEHS):
Results filed as inconclusive are left out. Activity calls are given as the source filed them. The calls were made as follows: active = hit-call score of the fitted dose curve at least 0.9, where 1 is the maximum; inconclusive = response in the unintended direction; inactive = score below 0.9.

Tests used:
[1] = LTEA_HepaRG_LDH_cytotoxicity: Cytotoxicity Assessment in the Life Technologies and Expression Analysis (LTEA) Assay (AID 2283563)
How it was run: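 Differentiated HepaRG cells in serum-free induction medium, exposed 48 h in duplicate to 8 half-log concentrations up to 100 uM in 0.5% DMSO. Cytotoxicity from LDH measured in spent medium, fit relative to DMSO.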

[2] = TOX21_p53_BLA_p2_viability: Viability Assessment in the Tox21 HCT-116 p53 Agonism Beta-lactamase Assay, Phase 2 (AID 2283591);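 also: compound exposure lasted 16 h at 37 °C; actives lower the ATP signal meaning cytotoxicity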
How it was run: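 HCT116 p53-bla cells, 4000/well, dosed after 5 h plating (217-fold dilution of DMSO stocks) and incubated 16 h at 37C. Viability taken as cellular ATP by CellTiter-Glo luminescence after 30 min RT; signal loss marks cytotoxicity.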

[3] = molecular target: Cellular tumor antigen p53 (Homo sapiens) (UniProt P04637); assay: TOX21_p53_BLA_p2_ratio: Tox21 HCT-116 p53 Agonism Beta-lactamase Assay, Ratio, Phase 2 (AID 2283592)
How it was run: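 HCT-116 cells with p53-responsive beta-lactamase reporter, 4000 cells/well, preincubated 5 h, then compound in DMSO (217-fold dilution) for 16 h at 37C. CCF4-AM substrate 2 h at room temperature; 460/530 nm emission ratio fitted upward versus DMSO.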

[4] = TOX21_p53_BLA_p3_viability: Viability Assessment in the Tox21 HCT-116 p53 Agonism Beta-lactamase Assay, Phase 3 (AID 2283593);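 also: cells exposed to compound for 16 h before reading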
How it was run: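 HCT116 cells, 4000/well, dosed 5 h after plating by pin transfer (217-fold dilution from DMSO stock) and incubated 16 h at 37C, 5% CO2. Viability read as ATP luminescence with CellTiter-Glo after 30 min at room temperature.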

[5] = molecular target: Cellular tumor antigen p53 (Homo sapiens) (UniProt P04637); assay: TOX21_p53_BLA_p3_ratio: Tox21 HCT-116 p53 Agonism Beta-lactamase Assay, Ratio, Phase 3 (AID 2283596)
How it was run: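 HCT116 p53-bla cells (4000/well) given compound in DMSO (217-fold dilution) after 5 h, incubated 16 h at 37C. CCF4-AM substrate 2 h at room temperature; 460/530 nm emission ratio, gain fitted against DMSO.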

[6] = TOX21_p53_BLA_p5_viability: Viability Assessment in the Tox21 HCT-116 p53 Agonism Beta-lactamase Assay, Phase 5 (AID 2283600)
How it was run: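 HCT-116 p53 beta-lactamase reporter cells, 4000/well, were exposed to compound (pin transfer, 217-fold dilution) for 16 hours at 37C. Cellular ATP was read by CellTiter-Glo luminescence after 30 min at room temperature.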

[7] = molecular target: Cellular tumor antigen p53 (Homo sapiens) (UniProt P04637); assay: TOX21_p53_BLA_p4_ratio: Tox21 HCT-116 p53 Agonism Beta-lactamase Assay, Ratio, Phase 4 (AID 2283601)
How it was run: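 HCT-116 p53 beta-lactamase reporter cells (4000/well) preincubated 5 h, then compound (217-fold dilution of DMSO stock) for 16 h at 37C. CCF4-AM substrate added 2 h at room temperature; 460/530 nm emission ratio fitted upward versus DMSO.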

[8] = Tanguay_ZF_120hpf_MORT_legacy: (Legacy) Oregon State University Tanguay Lab 120 Hour Post-fertilization zebrafish Assay for Mortality (AID 2283633);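 as to AC50: fitted as increase in binary mortality versus DMSO negative control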
How it was run: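 Dechorionated Tropical 5D wild-type zebrafish embryos, one per well from 6 hpf, static exposure in 0.64% DMSO at 28C until 120 hpf. Mortality scored as binary by brightfield microscopy at 24 and 120 hpf.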

[9] = Tanguay_ZF_120hpf_AXIS_legacy: (Legacy) Oregon State University Tanguay Lab 120 Hour Post-fertilization zebrafish Assay for Body Axis Malformation (AID 2283635);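 as to AC50: potency for an increased fraction of larvae scored with body axis malformation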
How it was run: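 Dechorionated wild-type Tropical 5D zebrafish embryos, one per well, statically exposed from 6 hpf to 120 hpf at 28C in 0.64% DMSO final. Body axis malformation scored present/absent by brightfield microscopy at 120 hpf; dead embryos excluded.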

[10] = Tanguay_ZF_120hpf_SNOU_legacy: (Legacy) Oregon State University Tanguay Lab 120 Hour Post-fertilization zebrafish Assay for Snout Malformation (AID 2283637)
How it was run: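 Dechorionated tropical 5D wild-type zebrafish embryos exposed statically from 6 to 120 hpf at 28C, one per well, in 0.64% DMSO. Snout malformation scored as present/absent by brightfield at 120 hpf; dead embryos not scored.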

[11] = Tanguay_ZF_120hpf_JAW_legacy: (Legacy) Oregon State University Tanguay Lab 120 Hour Post-fertilization zebrafish Assay for Jaw Malformation (AID 2283638)
How it was run: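 Dechorionated Tropical 5D wild-type zebrafish embryos, one per well, exposed statically from 6 hpf to 120 hpf at 28C in 0.64% DMSO. Jaw malformation was scored by brightfield microscopy as present or absent. It was not scored in dead embryos.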

[12] = Tanguay_ZF_120hpf_OTIC_legacy: (Legacy) Oregon State University Tanguay Lab 120 Hour Post-fertilization zebrafish Assay for Otic Vesicle Malformation (AID 2283639)
How it was run: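 Otic vesicle malformation is read as a yes/no morphology call at 120 hpf. Exposure is static at 28C with 0.64% (vol/vol) DMSO; embryos that die are excluded from non-mortality endpoints.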

[13] = Tanguay_ZF_120hpf_SOMI_legacy: (Legacy) Oregon State University Tanguay Lab 120 Hour Post-fertilization zebrafish Assay for Somite Malformation (AID 2283647)
How it was run: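 Dechorionated Tropical 5D wild-type zebrafish embryos, one per well from 6 hpf, statically exposed at 28C to 120 hpf in 0.64% DMSO; somite malformation scored present/absent by brightfield; trimethyltin 5 uM positive control; dead embryos not scored.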

[14] = TOX21_p53_BLA_p4_viability: Viability Assessment in the Tox21 HCT-116 p53 Agonism Beta-lactamase Assay, Phase 4 (AID 2283597);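 also: hits lower the luminescence signal meaning cytotoxicity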
How it was run: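 HCT-116 p53-bla cells, 4000/well, dosed after 5 h attachment and incubated 16 h at 37 °C, 5% CO2. Viability from CellTiter-Glo ATP luminescence after 30 min at room temperature, taken after the beta-lactamase read; loss of signal indicates cytotoxicity.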

[15] = molecular target: Cellular tumor antigen p53 (Homo sapiens) (UniProt P04637); assay: TOX21_p53_BLA_p5_ratio: Tox21 HCT-116 p53 Agonism Beta-lactamase Assay, Ratio, Phase 5 (AID 2283599)
How it was run: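 HCT-116 p53-bla cells (4000/well) plated 5 h, dosed with compound (217-fold DMSO dilution) for 16 h at 37 C; CCF4-AM substrate 2 h at room temperature. Activity is the 460/530 nm emission ratio (405 nm excitation), fitted in gain-of-signal direction versus DMSO.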

[16] = Tanguay_ZF_120hpf_YSE_legacy: (Legacy) Oregon State University Tanguay Lab 120 Hour Post-fertilization zebrafish Assay for Yolk Sac Edema (AID 2283634);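 as to AC50: actives raise the incidence of yolk sac edema above the DMSO baseline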
How it was run: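 Dechorionated Tropical 5D wild-type zebrafish embryos were exposed statically, one per well, from 6 to 120 hpf at 28C in 0.64% DMSO. Yolk sac edema was scored present/absent by brightfield at 120 hpf, and dead embryos were excluded.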

[17] = Tanguay_ZF_120hpf_EYE_legacy: (Legacy) Oregon State University Tanguay Lab 120 Hour Post-fertilization zebrafish Assay for Eye Malformation (AID 2283636);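 also: binary presence or absence of eye malformation scored by brightfield in 120 hpf larvae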
How it was run: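 Dechorionated Tropical 5D zebrafish embryos, one per well from 6 hpf, static exposure to 120 hpf at 28C, 0.64% DMSO. Eye malformation scored present/absent by brightfield; dead embryos not scored.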

[18] = Tanguay_ZF_120hpf_PE_legacy: (Legacy) Oregon State University Tanguay Lab 120 Hour Post-fertilization zebrafish Assay for Pericardial Edema (AID 2283640)
How it was run: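 Tropical 5D wild-type zebrafish embryos were statically exposed until 120 hpf at 28C, with 0.64% DMSO final. Pericardial edema was scored by brightfield as present or absent; endpoints were not scored in dead embryos.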

[19] = Tanguay_ZF_120hpf_BRAI_legacy: (Legacy) Oregon State University Tanguay Lab 120 Hour Post-fertilization zebrafish Assay for Brain Malformation (AID 2283641)
How it was run: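 Tropical 5D wild-type zebrafish embryos exposed statically until 120 hpf at 28C, 0.64% DMSO final, sealed and dark. Brain malformation scored present/absent by brightfield at 120 hpf; dead embryos excluded. Trimethyltin chloride 5uM positive control.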

Measured: AC50

Chain of Cellular tumor antigen p53 (Homo sapiens) (P04637 whole entry, looked up): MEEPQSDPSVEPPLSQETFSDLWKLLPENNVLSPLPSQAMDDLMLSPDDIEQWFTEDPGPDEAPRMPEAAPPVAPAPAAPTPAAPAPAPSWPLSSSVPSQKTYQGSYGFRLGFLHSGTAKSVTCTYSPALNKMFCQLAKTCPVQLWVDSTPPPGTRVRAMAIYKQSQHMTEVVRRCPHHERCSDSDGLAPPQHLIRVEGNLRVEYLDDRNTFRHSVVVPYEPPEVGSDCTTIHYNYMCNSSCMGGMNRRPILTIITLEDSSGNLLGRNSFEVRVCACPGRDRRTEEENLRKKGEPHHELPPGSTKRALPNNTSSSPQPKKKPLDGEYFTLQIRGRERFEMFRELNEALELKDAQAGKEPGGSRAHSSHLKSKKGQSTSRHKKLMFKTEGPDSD

c1ccc2ccccc2c1
not listed: [14] | [15] | [16] | [17] | [18] | [19]
inactive: all other assays above

Cc1oc2c(NC(=O)c3c(Cl)cccc3Cl)cccc2c1C(C)(C)O
active: [8] 26 µM
not listed: [1] | [6] | [7] | [19]
inactive: all other assays above

CCCC(=O)OCCC(C)C
not listed: [2] | [4] | [6] | [7]
inactive: all other assays above

Cc1ncc(CO)c(CO)c1O
not listed: [1] | [6] | [15] | [19]
inactive: all other assays above

O=C(OCCCCCCOC(=O)c1ccccc1)c1ccccc1
inactive: [1] | [14] | [15] | [7] | [8] | [16] | [9] | [11] | [13]

COc1cccc([C@H](O)C2CCN(CCc3ccc(F)cc3)CC2)c1OC
active: [16] 44.9 µM | [9] 34 µM | [10] 45.8 µM
not listed: [3] | [5] | [7] | [18] | [19]
inactive: all other assays above

CCO[Si](CCCNC(N)=O)(OCC)OCC
not listed: [6] | [14] | [16] | [18] | [19]
inactive: all other assays above
